Screens (PubChem BioAssay)
This is a sample that favours compounds with a hit; in the whole collection about 7.4% have one here.
Rab9 prom act: activates the Rab9 promoter; AID 485297; Potency, µM (titrated, usually from 9.22 µM), inactives show at the highest dose activation, negative = inhibition, hits mostly activators; 320,000 tested, 2.8% active; Huh7 Rab9 promoter-luciferase reporter, luminescence, 24 h; further: % of control where 0% means no effect; nearly all actives have a fitted effect of over 60% in size
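Huh7 cells stably carrying Rab9 promoter–luciferase reporter, plated 1500 cells/well, compound added after 2 h and incubated 24 h at 37 °C; luciferase luminescence then read after 10 min with detection reagent.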
SMN2 splice enh: enhancers of SMN2 splice variant expression. HEK293 SMN2-luciferase splicing reporter, luminescence, 30-36 h. Potency, µM (doses to about 46.1 µM), without a hit: at the highest dose activity change, positive = activation, usual class: activators. 210,000 tested, 2.8% active. AID 1458; further: % of control where 0% means no effect; nearly all actives have a fitted effect of over 55% in size
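qHTS luciferase splicing reporter: luminescence rises when SMN2 exon 7 is included in transfected HEK293 cells. Compound exposure lasted 30-36 h at 37C, with 4.5 mM final sodium butyrate as control, followed by a ONE-Glo read.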
ELG1 genotox: inducers of genotoxicity in HEK293T ELG1-luciferase cells. HEK293T ELG1-luciferase reporter, luminescence, 16 h. Potency, µM (series often up to 46 µM), inactives show at the highest dose activity change, positive = activation, actives largely listed as activators. 330,000 tested, 1.3% active. AID 504466; further: % of control where 0% means no effect; nearly all actives have a fitted effect of over 60% in size
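HEK293T cells expressing luciferase-tagged ELG1 were exposed to compound or DMSO vehicle for 16 hr at 37 °C and 5% CO2. Luciferase activity was then measured with ONE-Glo after 30 min at room temperature.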
NPC1 promoter act: activates the NPC1 promoter | 320,000 tested, 2.4% active | Huh7 NPC1 promoter luciferase reporter, 24 h | Potency, µM (top dose mostly 9.22 µM), for the others: at the top dose activation, most hits filed as activators; further: % of control where 0% means no effect; nearly all actives have a fitted effect of over 60% in size
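Cells: Huh7 expressing luciferase under the NPC1 promoter, 1500/well. Seeded 2 h, compound added, incubated 24 h at 37 °C. Luciferase reagent, 10 min ambient, then luminescence.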
p53 reactivation: mutant p53 re-activation in reporter cells | Potency, µM (top dose mostly 92.2 µM), for the others: at the highest dose activity change, positive = activation, hits mostly activators | 320,000 tested, 0.063% active | H1299 p53-A138V BP100-luciferase reporter, luminescence, 24 h | AID 504706; further: % of control where 0% means no effect; nearly all actives have a fitted effect of over 45% in size
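H1299 (p53-null), stable ts p53-A138V + BP100-Luc; 1000 cells/well, Opti-MEM/10% FBS; cpd 4 pt, 1:5; 24 h, 37 deg C, 5% CO2; detection reagent 10 min RT; luminescence.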
FLuc counter: counter-screen for miR-21 project: firefly luciferase inhibitors or activators; purified FLuc, Km substrates, luminescence inhibition; Potency, µM (doses to about 57.5 µM), inactives show at the top dose activity change, negative = inhibition, actives largely listed as inhibitors; 360,000 tested, 6.9% active; AID 588342;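 further: plate controls were vehicle for no effect and reference inhibitor for full effect; nearly all actives have a fitted effect of over 55% in size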
Target sequence (P08659 whole entry, looked up): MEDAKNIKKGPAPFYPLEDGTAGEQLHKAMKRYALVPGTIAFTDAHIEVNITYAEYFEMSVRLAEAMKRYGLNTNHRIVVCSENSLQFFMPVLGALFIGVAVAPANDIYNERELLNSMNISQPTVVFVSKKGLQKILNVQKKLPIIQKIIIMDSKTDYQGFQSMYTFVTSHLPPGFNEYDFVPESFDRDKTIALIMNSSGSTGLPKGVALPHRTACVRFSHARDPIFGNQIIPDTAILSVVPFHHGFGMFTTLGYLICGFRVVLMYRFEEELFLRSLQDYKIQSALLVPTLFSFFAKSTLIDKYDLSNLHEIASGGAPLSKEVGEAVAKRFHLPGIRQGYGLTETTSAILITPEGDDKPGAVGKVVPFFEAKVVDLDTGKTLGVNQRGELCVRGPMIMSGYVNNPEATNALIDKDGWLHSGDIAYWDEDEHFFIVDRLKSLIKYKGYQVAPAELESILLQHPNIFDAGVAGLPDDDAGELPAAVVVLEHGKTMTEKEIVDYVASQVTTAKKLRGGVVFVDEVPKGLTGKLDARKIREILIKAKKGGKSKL
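Purified P. pyralis luciferase (10nM final) with 10uM D-luciferin and 10uM ATP (Km levels) in 50mM Tris acetate pH 7.5, 10mM Mg acetate, 0.01% Tween-20, 0.05% BSA; qHTS 6-point titration, ~60 µM downward; luminescence read.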
Numbers without * were called inactive; ? = inconclusive; / = not tested or not shown; [ ] = remark or other dose. The call rests on the fitted dose curve; in most records, active means well fitted curve in the direction sought with a large enough effect; inconclusive means small, poorly fitted or top-dose-only effect, or another doubt; inactive means no such curve, though single readings can be large; an effect the other way counts as inactive or inconclusive. Potency means the concentration at half of the fitted maximal effect.

SMILES	Rab9 prom act	SMN2 splice enh	ELG1 genotox	NPC1 promoter act	p53 reactivation	FLuc counter
Nc1cc(N2CCCCC2)nc(N)[n+]1OS(=O)(=O)[O-]	/	4%	/	/	/	/
O=C(COC(=O)c1ncc(Cl)c(Cl)c1Cl)c1ccc(Cl)s1	4%	17%	1%	10%	1%	12µM*
O=C(N/N=C/C=C/c1ccccc1)c1ccccn1	3.5µM*	/	?	?	10%	17µM*
O=C(NC(=S)Nc1ccc(O)cc1)C1CCCC1	7%	/	5%	3%	?	?
Cc1cnc(C(=O)Nc2ccccc2-n2cccc2)cn1	-8%	-6%	2%	0%	-3%	6%
COC(=O)c1ccc(NC(=O)Nc2cccc(F)c2)cc1	1.8µM*	/	7%	?	11%	4.8µM*
Fc1cccc(CSc2ncnc3c2ncn3[C@H]2CCCS2)c1	/	2%[9.22 µM]	/	/	/	/
O=c1oc2ccccc2cc1-c1csc(Nc2nc3c(F)cccc3s2)n1	-2%	-28%	3%	16%	25%	-19%
N=C1/C(=C\c2ccc(SCc3ccco3)o2)C(=O)N=C2SC=NN12	22%	1%	6%	-1%	4%	8.5µM*
COC(=O)[C@@]1(Cc2ccccc2)[C@H]2c3cc(C(=O)N(C)C)n(Cc4cc(F)c(F)c(F)c4)c3C[C@H]2CN1C(=O)c1ccccc1	/	-37%	/	/	/	/
CCCc1nnc(-c2ccc(OC)cc2)o1	16%	-18%	16%	16%	?	?
O=C(Nn1nnnc1Nc1ccccc1)C12CC3CC(CC(C3)C1)C2	-4%	22µM*	-4%	-1%	-5%	-2%
COc1ccccc1NC(=O)Nc1ccccc1C(N)=O	1%	-1%	3%	5%	4%	-18%
CC(C)CCSc1nc2ccccc2[nH]1	3.5µM*	14µM*	?	3.5µM*	2%	11µM*
Brc1ccc(COc2ncnc3ccccc23)cc1	12%	6%	0%	1%	0%	1%
Cc1ccccc1OCc1nc(-c2ccccc2)no1	4µM*	32µM*	?	4µM*	?	4.8µM*
O=C1C(=Cc2ccc(Br)o2)C(=O)c2ccccc21	22%	9%	7%	9%	-5%	13µM*
CCOC(=O)c1c(N)n[nH]c1-c1ccc(OC)cc1	-2%	?	-12%	0%	9%	0%
COc1ccc(CNC(=O)CCc2c(C)c3cc4c(C)coc4c(C)c3oc2=O)cc1OC	/	-1%	/	/	/	-6%
N#Cc1ccc(NC(=O)CCc2nc3ccccc3s2)cc1	-3%	9%	-3%	0%	6%	-11%
O=C(Nc1cccc(-c2csc(Nc3ccccc3)n2)c1)c1ccccc1	?	/	-3%	?	?	1.7µM*
Nc1cc(=O)[nH]c(SCC(=O)Nc2nnc(-c3ccccc3)s2)n1	14%	20%	7%	8%	9%	24µM*
COc1ccc(C(=O)N(Cc2ccc(N(C)C)cc2)Cc2ccco2)cc1Cl	/	-20%	/	/	/	?
CC1=NN(c2ccccc2)C(=O)/C1=C/c1cn(C)c2ccccc12	14%	/	-2%	2%	3%	6µM*
COc1cccc(-c2nn(-c3ccc(C)cc3)cc2C(=O)N2CCN(C3CCS(=O)(=O)C3)CC2)c1 (stereo not given)	1%	/	-2%	5%	3%	15µM*
CN1CCc2c(sc3c2C(=O)NC(c2ccc(OC(=O)c4ccc(C(C)(C)C)cc4)cc2)N3)C1 (stereo not given)	/	-1%	/	/	/	11µM*
O=C(/C=C/c1ccc2c(c1)OCO2)N1CCN(c2ccccc2F)CC1	-6%	6%	0%	1%	5%	?
O=C(Cc1ccccc1[N+](=O)[O-])Nc1nccs1	4%	/	-3%	0%	-5%	-12%
